# Reference: paper PMC5540273 (PLoS ONE, 2017)
# Where “and” joins values, the source holds several entries; their conditions need not be identical. Equal entries are not always repeated. Where two headings read alike, the source gives them in different places.
# Tests used:
# ABL2 = conditions: concentration: 1 μM, replicates: in singlicate, n = 1
# ACVR1B = conditions: concentration: 1 μM, replicates: in singlicate; n = 1
# ACVR1 = conditions: concentration: 1 μM, replicates: in singlicate; n = 1
# ACVR2A = conditions: concentration: 1 μM, replicates: in singlicate; n = 1
# ACVR2B = conditions: concentration: 1 μM, replicates: in singlicate; n = 1
# ACVRL1 = conditions: concentration: 1 μM, replicates: in singlicate; n = 1
# ADCK3 = system: T1, ADCK3; conditions: concentration: 1 μM, replicates: in singlicate, n = 1
# T1 construct: gene CABC1
# ADCK4 = conditions: concentration: 1 μM, replicates: in singlicate, n = 1
# AKT1 = conditions: concentration: 1 μM, replicates: in singlicate; n = 1
# AKT2 = conditions: concentration: 1 μM, replicates: in singlicate, n = 1
# AKT3 = conditions: concentration: 1 μM, replicates: in singlicate, n = 1
# ALK = conditions: concentration: 1 μM, replicates: in singlicate; n = 1
# AMPK-alpha1 = system: T2, AMPK-alpha1; conditions: concentration: 1 μM, replicates: in singlicate, n = 1
# T2 construct: gene PRKAA1
# AMPK-alpha2 = system: T3, AMPK-alpha2; conditions: concentration: 1 μM, replicates: in singlicate; n = 1
# T3 construct: gene PRKAA2
# ANKK1 = conditions: concentration: 1 μM, replicates: in singlicate, n = 1
# ARK5 = system: T4, ARK5; conditions: concentration: 1 μM, replicates: in singlicate, n = 1
# T4 construct: gene NUAK1
# ASK1 = system: T5, ASK1; conditions: concentration: 1 μM, replicates: in singlicate, n = 1
# T5 construct: gene MAP3K5
# ASK2 = system: T6, ASK2; conditions: concentration: 1 μM, replicates: in singlicate, n = 1
# T6 construct: gene MAP3K6
# AURKA = conditions: concentration: 1 μM, replicates: in singlicate, n = 1
# AURKB = conditions: concentration: 1 μM, replicates: in singlicate, n = 1
# 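Also: KINOMEscan kinase panel screen.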
structure (smiles),measurement,setting,value
O=C(Nc1ccccc1F)NC1CCN(c2ccnc(Nc3ccc(F)cc3)n2)C1 (centres unmarked) [GSK1379722],%Inh,ABL2,9%
same,%Inh,ACVR1B,0%
same,%Inh,ACVR1,25%
same,%Inh,ACVR2A,0%
same,%Inh,ACVR2B,0%
same,%Inh,ACVRL1,0%
same,%Inh,ADCK3,20%
same,%Inh,ADCK4,40%
same,%Inh,AKT1,0%
same,%Inh,AKT2,13%
same,%Inh,AKT3,0%
same,%Inh,ALK,26%
same,%Inh,AMPK-alpha1,2%
same,%Inh,AMPK-alpha2,21%
same,%Inh,ANKK1,0%
same,%Inh,ARK5,12%
same,%Inh,ASK1,8%
same,%Inh,ASK2,16%
same,%Inh,AURKA,0%
same,%Inh,AURKB,38%
COc1ccc(-c2nc3n(c2-c2ccncc2)CCC3)cc1 [SKF-104493],%Inh,ABL2; 1 µM,5% and 0%
same,%Inh,ACVR1B,19%
same,%Inh,ACVR1,0%
same,%Inh,ACVR2A,0%
same,%Inh,ACVR2B,0%
same,%Inh,ACVRL1,0%
same,%Inh,ADCK3; 1 µM,0% and 6%
same,%Inh,ADCK4; 1 µM,12% and 6%
same,%Inh,AKT1,0%
same,%Inh,AKT2; 1 µM,0% and 3%
same,%Inh,AKT3; 1 µM,19% and 0%
same,%Inh,ALK,0%
same,%Inh,AMPK-alpha1; 1 µM,11% and 9%
same,%Inh,AMPK-alpha2,0%
same,%Inh,ANKK1; 1 µM,0% and 16%
same,%Inh,ARK5; 1 µM,0% and 12%
same,%Inh,ASK1; 1 µM,0% and 2%
same,%Inh,ASK2; 1 µM,30% and 6%
same,%Inh,AURKA; 1 µM,16% and 23%
same,%Inh,AURKB; 1 µM,23% and 7%
N#Cc1ccc(Oc2ccc(Nc3ncnc4cc[nH]c34)cc2Cl)cc1,%Inh,ABL2,12%
same,%Inh,ACVR1B,15%
same,%Inh,ACVR1,1%
same,%Inh,ACVR2A,27%
same,%Inh,ACVR2B,25%
same,%Inh,ACVRL1,6%
same,%Inh,ADCK3,13%
same,%Inh,ADCK4,8%
same,%Inh,AKT1,0%
same,%Inh,AKT2,0%
same,%Inh,AKT3,0%
same,%Inh,ALK,0%
same,%Inh,AMPK-alpha1,17%
same,%Inh,AMPK-alpha2,15%
same,%Inh,ANKK1,28%
same,%Inh,ARK5,10%
same,%Inh,ASK1,18%
same,%Inh,ASK2,0%
same,%Inh,AURKA,11%
same,%Inh,AURKB,16%
Cc1ccc(C)c(NC(=O)NCCNc2ccnc(Nc3ccc(F)cc3)n2)c1 [GSK1379878],%Inh,ABL2,0%
same,%Inh,ACVR1B,0%
same,%Inh,ACVR1,0%
same,%Inh,ACVR2A,0%
same,%Inh,ACVR2B,0%
same,%Inh,ACVRL1,0%
same,%Inh,ADCK3,0%
same,%Inh,ADCK4,10%
same,%Inh,AKT1,0%
same,%Inh,AKT2,0%
same,%Inh,AKT3,0%
same,%Inh,ALK,2%
same,%Inh,AMPK-alpha1,10%
same,%Inh,AMPK-alpha2,0%
same,%Inh,ANKK1,5%
same,%Inh,ARK5,0%
same,%Inh,ASK1,0%
same,%Inh,ASK2,0%
same,%Inh,AURKA,7%
same,%Inh,AURKB,0%
COC(=O)c1cccc(NC(=O)NCCNc2ccnc(Nc3ccc(F)cc3)n2)c1 [GSK1379883],%Inh,ABL2,1%
same,%Inh,ACVR1B,0%
same,%Inh,ACVR1,6%
same,%Inh,ACVR2A,0%
same,%Inh,ACVR2B,0%
same,%Inh,ACVRL1,0%
same,%Inh,ADCK3,15%
same,%Inh,ADCK4,48%
same,%Inh,AKT1,0%
same,%Inh,AKT2,0%
same,%Inh,AKT3,0%
same,%Inh,ALK,32%
same,%Inh,AMPK-alpha1,0%
same,%Inh,AMPK-alpha2,18%
same,%Inh,ANKK1,1%
same,%Inh,ARK5,0%
same,%Inh,ASK1,0%
same,%Inh,ASK2,0%
same,%Inh,AURKA,21%
same,%Inh,AURKB,0%
Fc1cccc(COc2ccc(Nc3ncnc4sc(-c5ccc[nH]5)cc34)cc2Cl)c1 [GW707818],%Inh,ABL2,0%
same,%Inh,ACVR1B,2%
same,%Inh,ACVR1,9%
same,%Inh,ACVR2A,5%
same,%Inh,ACVR2B,16%
same,%Inh,ACVRL1,4%
same,%Inh,ADCK3,1%
same,%Inh,ADCK4,24%
same,%Inh,AKT1,0%
same,%Inh,AKT2,7%
same,%Inh,AKT3,0%
same,%Inh,ALK,0%
same,%Inh,AMPK-alpha1,10%
same,%Inh,AMPK-alpha2,36%
same,%Inh,ANKK1,12%
same,%Inh,ARK5,6%
same,%Inh,ASK1,21%
same,%Inh,ASK2,0%
same,%Inh,AURKA,6%
same,%Inh,AURKB,0%
OCCOCCn1ccc2ncnc(Nc3ccc(Oc4cccc(Cl)c4)c(Cl)c3)c21,%Inh,ABL2,0%
same,%Inh,ACVR1B,0%
same,%Inh,ACVR1,0%
same,%Inh,ACVR2A,8%
same,%Inh,ACVR2B,0%
same,%Inh,ACVRL1,0%
same,%Inh,ADCK3,2%
same,%Inh,ADCK4,0%
same,%Inh,AKT1,0%
same,%Inh,AKT2,0%
same,%Inh,AKT3,0%
same,%Inh,ALK,0%
same,%Inh,AMPK-alpha1,0%
same,%Inh,AMPK-alpha2,0%
same,%Inh,ANKK1,0%
same,%Inh,ARK5,0%
same,%Inh,ASK1,0%
same,%Inh,ASK2,0%
same,%Inh,AURKA,0%
same,%Inh,AURKB,0%
CCc1nc(-c2cccc(N(C)S(=O)(=O)c3ccccc3)c2)c(-c2ccnc(Nc3ccc(N4CCN(C(C)=O)CC4)nc3)n2)s1 [GSK1645895],%Inh,ABL2,23%
same,%Inh,ACVR1B,0%
same,%Inh,ACVR1,0%
same,%Inh,ACVR2A,0%
same,%Inh,ACVR2B,0%
same,%Inh,ACVRL1,0%
same,%Inh,ADCK3,16%
same,%Inh,ADCK4,19%
same,%Inh,AKT1,0%
same,%Inh,AKT2,0%
same,%Inh,AKT3,0%
same,%Inh,ALK,18%
same,%Inh,AMPK-alpha1,0%
same,%Inh,AMPK-alpha2,0%
same,%Inh,ANKK1,26%
same,%Inh,ARK5,16%
same,%Inh,ASK1,12%
same,%Inh,ASK2,0%
same,%Inh,AURKA,19%
same,%Inh,AURKB,10%
CCc1nc(-c2cccc(C)c2)c(-c2ccnc(NC(=O)c3ccccc3)c2)s1,%Inh,ABL2,27%
same,%Inh,ACVR1B,12%
same,%Inh,ACVR1,0%
same,%Inh,ACVR2A,0%
same,%Inh,ACVR2B,0%
same,%Inh,ACVRL1,0%
same,%Inh,ADCK3,17%
same,%Inh,ADCK4,20%
same,%Inh,AKT1,0%
same,%Inh,AKT2,13%
same,%Inh,AKT3,0%
same,%Inh,ALK,27%
same,%Inh,AMPK-alpha1,16%
same,%Inh,AMPK-alpha2,1%
same,%Inh,ANKK1,0%
same,%Inh,ARK5,0%
same,%Inh,ASK1,9%
same,%Inh,ASK2,0%
same,%Inh,AURKA,17%
same,%Inh,AURKB,6%
Fc1cccc(COc2ccc(Nc3ncnc4cc[nH]c34)cc2Cl)c1,%Inh,ABL2,10%
same,%Inh,ACVR1B,12%
same,%Inh,ACVR1,19%
same,%Inh,ACVR2A,0%
same,%Inh,ACVR2B,3%
same,%Inh,ACVRL1,16%
same,%Inh,ADCK3,1%
same,%Inh,ADCK4,17%
same,%Inh,AKT1,0%
same,%Inh,AKT2,0%
same,%Inh,AKT3,0%
same,%Inh,ALK,0%
same,%Inh,AMPK-alpha1,4%
same,%Inh,AMPK-alpha2,0%
same,%Inh,ANKK1,40%
same,%Inh,ARK5,11%
same,%Inh,ASK1,11%
same,%Inh,ASK2,0%
same,%Inh,AURKA,16%
same,%Inh,AURKB,24%
